# Source: PubChem BioAssay (Tox21)
# Unmarked numbers belong to inactive results. Inconclusive results are not listed. Where a call stands in place of a potency, no number is given. Activity calls are given as the source filed them. Unless noted, calls follow the shape of the dose curve; as a rule, active = well fitted curve in the direction sought with a large enough effect in the repeat runs; inconclusive = weak or mixed curves; inactive = no such curve, though single readings can be large; an effect the other way counts as inactive or inconclusive.
# Tests used:
# [1] = qHTS assay to identify small molecule HDAC inhibitors - cell viability counter screen (AID 1259365); also: series mostly up to about 92 µM; nearly all actives have a fitted effect of over 50% in size
# Summary of the method: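 Measured quantity is CellTiter-Glo luminescence from wild-type HCT-116 cells after compound incubation of 2hr at 37C, 5% CO2; reagent developed 30min at room temperature.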
# [2] = qHTS assay to identify small molecule agonists of the sonic hedgehog signaling (Shh) pathway - cell viability counter screen (AID 1259366); also: nearly all actives have a fitted effect of over 50% in size
# Summary of the method: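 In quantitative high-throughput format, 3T3 Gli1-Luc cells were exposed to compounds for 24hr and multiplexed for viability using CellTiter-Fluor, incubated 1hr at 37C before the fluorescence read.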
# [3] = qHTS assay to identify small molecule antagonists of the sonic hedgehog signaling (Shh) pathway - cell viability counter screen (AID 1259367); also: nearly all actives have a fitted effect of over 55% in size
# Summary of the method: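 Cytotoxicity was assessed in parallel with Shh reporter activity by measuring live-cell protease fluorescence (CellTiter-Fluor) in NIH/3T3 cells stably carrying Gli1-Luc, treated with compound under conditioned medium stimulation for 23 hr plus 1 hr reagent incubation.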
# [4] = qHTS assay to identify small molecule antagonists of the sonic hedgehog signaling (Shh) pathway (AID 1259369; calls by dose curve; also: nearly all actives have a fitted effect of over 45% in size)
# Summary of the method: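 Cells are plated and held 4hr at 37 C, compounds (DMSO) are pinned in, conditioned medium is added to stimulate the pathway, and after 24hr luciferase reagent is added for 30min before luminescence is read.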
# [5] = target: Estrogen receptor beta (Homo sapiens) (UniProt Q92731); assay: qHTS assay to identify small molecule agonists of the estrogen receptor beta (ER-beta) signaling pathway (AID 1259377; active = well fitted activation curve with a large enough effect in the signal ratio in the repeat runs, not every such curve was filed as active; the % refers to the signal ratio; also: potency is read from the fitted curve at half-maximal effect)
# Summary of the method: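 Reporter cells (HEK293T, ER-beta-UAS-bla) receive compounds or DMSO after a 6 hr pre-incubation. They then incubate 16 hr at 37C/5% CO2, and fluorescence from LiveBLAzer B/G substrate is measured after 2 hours at room temperature.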
# [6] = qHTS assay to identify small molecule agonists of the androgen receptor (AR) signaling pathway in the presence of an antagonist - cell viability counter screen (AID 1259379);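 also: MDA-kb2 human breast cancer cells carrying an MMTV luciferase reporter; series mostly up to about 92 µM; nearly all actives have a fitted effect of over 25% in size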
# Summary of the method: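 Cytotoxicity is assessed by CellTiter-Fluor in MDA-kb2 cells carrying an MMTV-driven luciferase reporter. Cells receive 3.0uM nilutamide plus compounds at 15 concentrations and incubate 16 hr at 37C without CO2 before fluorescence reading.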
# [7] = target: Estrogen receptor beta (Homo sapiens) (UniProt Q92731); assay: qHTS assay to identify small molecule antagonists of the estrogen receptor beta (ER-beta) signaling pathway (AID 1259378; active = well fitted inhibition curve with a large enough effect in the signal ratio in the repeat runs, not every such curve was filed as active; the % refers to the signal ratio)
# Summary of the method: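 ER-beta-UAS-bla HEK293T (GripTite) cells in 2% charcoal-stripped FBS medium were preincubated 6 hr at 37C, dosed with compound, then stimulated with 1 nM E2 (final) for 16 hr; beta-lactamase reporter read by B/G FRET fluorescence after 2 hr substrate loading.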
# [8] = qHTS assay to identify small molecule agonists of the estrogen receptor beta (ER-beta) signaling pathway - cell viability counter screen (AID 1259380); also: nearly all actives have a fitted effect of over 30% in size
# Summary of the method: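 Cytotoxicity is measured in parallel with the reporter screen: after 16 hr compound exposure at 37C and a 2 hr LiveBLAzer step, CellTiter-Glo is added to the same ER-beta-UAS-bla HEK293T wells and luminescence read after 30 min.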
# [9] = qHTS assay to identify small molecule agonists of the sonic hedgehog signaling (Shh) pathway (AID 1259368; calls by dose curve;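 also: NIH/3T3-derived 3T3Gli1-Luc cells carrying a stable Gli1-driven firefly luciferase reporter; series mostly up to about 92 µM; nearly all actives have a fitted effect of over 15% in size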)
# Summary of the method: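 Cells of a mouse NIH/3T3 clone stably expressing luciferase under the Gli1 transcriptional response element are exposed to test chemicals for 24 hr at 37 C. Pathway activation is detected as a rise in luminescence.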
# [10] = target: Androgen receptor (Homo sapiens) (UniProt P10275); assay: qHTS assay to identify small molecule agonists of the androgen receptor (AR) signaling pathway in the presence of an antagonist (AID 1259381; calls by dose curve; also: nearly all actives have a fitted effect of over 15% in size)
# Summary of the method: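 Agonist-mode confirmation screen: human MDA-kb2 cells stably expressing luciferase under an MMTV promoter bearing AR and GR response elements, co-treated with 3.0uM nilutamide (final). Luminescence measured after 16hr compound incubation.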
# Estrogen receptor beta (Homo sapiens), sequence (Q92731 whole entry, looked up): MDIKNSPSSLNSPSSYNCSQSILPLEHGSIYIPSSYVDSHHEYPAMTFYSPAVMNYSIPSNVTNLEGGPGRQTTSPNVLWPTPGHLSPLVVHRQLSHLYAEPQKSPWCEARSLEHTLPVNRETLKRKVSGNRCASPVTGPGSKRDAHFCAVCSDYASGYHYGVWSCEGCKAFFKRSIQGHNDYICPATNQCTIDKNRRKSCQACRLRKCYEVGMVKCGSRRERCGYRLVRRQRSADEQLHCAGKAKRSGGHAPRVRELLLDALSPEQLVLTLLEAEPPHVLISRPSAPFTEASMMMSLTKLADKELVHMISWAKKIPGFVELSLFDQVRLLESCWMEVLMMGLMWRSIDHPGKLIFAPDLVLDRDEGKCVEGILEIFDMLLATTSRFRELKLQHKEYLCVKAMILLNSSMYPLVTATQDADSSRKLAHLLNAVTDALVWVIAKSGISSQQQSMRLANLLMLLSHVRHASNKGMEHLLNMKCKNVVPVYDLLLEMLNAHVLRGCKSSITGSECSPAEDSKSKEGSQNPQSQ
# Androgen receptor (Homo sapiens), sequence (P10275 whole entry, looked up): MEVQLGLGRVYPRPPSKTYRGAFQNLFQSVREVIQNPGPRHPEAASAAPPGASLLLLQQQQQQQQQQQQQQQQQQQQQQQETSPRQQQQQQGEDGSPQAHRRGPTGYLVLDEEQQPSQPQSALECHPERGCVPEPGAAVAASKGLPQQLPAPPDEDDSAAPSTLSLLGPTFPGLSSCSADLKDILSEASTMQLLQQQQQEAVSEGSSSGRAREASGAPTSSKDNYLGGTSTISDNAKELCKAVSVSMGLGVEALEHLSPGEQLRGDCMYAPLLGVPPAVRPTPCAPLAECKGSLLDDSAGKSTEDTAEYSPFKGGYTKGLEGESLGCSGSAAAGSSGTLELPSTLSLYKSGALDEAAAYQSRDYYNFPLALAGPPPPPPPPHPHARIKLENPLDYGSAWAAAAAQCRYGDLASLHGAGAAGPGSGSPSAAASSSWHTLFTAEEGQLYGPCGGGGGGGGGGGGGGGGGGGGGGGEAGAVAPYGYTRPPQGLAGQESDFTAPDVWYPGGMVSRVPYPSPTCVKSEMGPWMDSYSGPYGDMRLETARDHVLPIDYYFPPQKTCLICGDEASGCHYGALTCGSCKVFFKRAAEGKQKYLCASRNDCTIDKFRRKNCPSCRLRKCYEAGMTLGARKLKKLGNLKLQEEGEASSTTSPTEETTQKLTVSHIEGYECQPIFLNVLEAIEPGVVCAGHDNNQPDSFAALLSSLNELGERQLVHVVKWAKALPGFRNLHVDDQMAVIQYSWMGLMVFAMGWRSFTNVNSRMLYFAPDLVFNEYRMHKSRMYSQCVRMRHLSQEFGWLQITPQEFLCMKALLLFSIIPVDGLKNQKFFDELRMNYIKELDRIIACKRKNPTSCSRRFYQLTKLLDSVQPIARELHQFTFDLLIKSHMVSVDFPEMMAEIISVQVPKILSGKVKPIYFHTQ
compound,measurement,setting,value
Cc1ccc(O)c([N+](=O)[O-])c1,outcome,[1],inactive
same,outcome,[2],inactive
same,outcome,[3],inactive
same,Potency,[4],inactive
same,Potency,[5],inactive
same,outcome,[6],inactive
CCCCC(CC)CCC(CC(C)C)OS(=O)(=O)O (centres undefined),outcome,[1],inactive
same,outcome,[2],inactive
same,outcome,[3],inactive
same,Potency,[4],inactive
same,Potency,[5],inactive
same,outcome,[7],inactive
same,outcome,[6],inactive
same,Potency,[8],inactive
CCc1ncc(C)[nH]1,outcome,[1],inactive
same,outcome,[2],inactive
same,outcome,[3],inactive
same,outcome,[9],inactive
same,Potency,[5],inactive
same,outcome,[7],inactive
same,outcome,[6],inactive
same,Potency,[8],inactive
same,outcome,[10],inactive
CCCCS,outcome,[1],inactive
same,outcome,[2],inactive
same,outcome,[3],inactive
same,Potency,[4],inactive
same,Potency,[5],inactive
same,outcome,[7],inactive
same,outcome,[6],inactive
same,Potency,[8],inactive
CCCCCCCCCCCCCCCCN(C)C,"activity change, negative = cytotoxicity",[1],1.52% [at 8.39 µM]
same,"viability change, negative = cytotoxic",[2],4.7% [at 8.39 µM]
same,"viability change, negative = cytotoxic",[3],2.16% [at 8.39 µM]
same,"activity change, negative = inhibition",[4],-28.7% [at 8.39 µM]
same,activation,[5],-2.39% [at 8.39 µM]
same,"activity, negative = inhibition",[7],3.25% [at 8.39 µM]
same,"activity change, negative = cytotoxicity",[6],0.395% [at 8.39 µM]
same,"activity change, negative = cytotoxicity",[8],3.62% [at 8.39 µM]
same,activation,[10],-0.033% [at 8.39 µM]
NC[C@H]1O[C@H](O[C@H]2[C@H](O)[C@@H](O[C@H]3O[C@H](CO)[C@@H](O)[C@H](N)[C@H]3O)[C@H](N)C[C@@H]2N)[C@H](N)[C@@H](O)[C@@H]1O,"activity change, negative = cytotoxicity",[1],-0.176% [at 19 µM]
same,"viability change, negative = cytotoxic",[2],0.901% [at 19 µM]
same,"viability change, negative = cytotoxic",[3],3.49% [at 19 µM]
same,activity change,[9],0.032% [at 18.9 µM]
same,"activity change, negative = cytotoxicity",[6],-5.29% [at 19 µM]
same,"activity change, negative = cytotoxicity",[8],2.53% [at 19 µM]
COc1cc(C(=O)NC2CCCNC2)cc(OC)c1OC (centres undefined),outcome,[1],inactive
same,outcome,[2],inactive
same,outcome,[9],inactive
same,Potency,[4],inactive
same,Potency,[5],inactive
same,outcome,[7],inactive
same,outcome,[6],inactive
same,Potency,[8],inactive
CCCCCCCCS(=O)(=O)O,outcome,[1],inactive
same,outcome,[2],inactive
same,outcome,[9],inactive
same,outcome,[7],inactive
same,outcome,[6],inactive
CCCCCCCOC(C)=O,outcome,[1],inactive
same,outcome,[2],inactive
same,Potency,[4],inactive
same,outcome,[6],inactive
same,Potency,[8],inactive
CC(=O)O[C@@H]1CC2C3CCc4cc(OC(=O)c5ccccc5)ccc4C3CCC2(C)[C@H]1OC(C)=O (some centres undefined),outcome,[1],inactive
same,outcome,[2],inactive
same,Potency,[5],13.3 nM (active)
same,outcome,[6],inactive
same,outcome,[10],inactive
CN1C(CCl)Nc2cc(Cl)c(S(N)(=O)=O)cc2S1(=O)=O (centres undefined),outcome,[1],inactive
same,outcome,[3],inactive
same,outcome,[9],inactive
same,Potency,[4],inactive
same,Potency,[5],inactive
same,outcome,[7],inactive
same,outcome,[6],inactive
CN(C)CCCN(C)C,"activity change, negative = cytotoxicity",[1],1.58% [at 8.39 µM]
same,"viability change, negative = cytotoxic",[2],-8.84% [at 8.39 µM]
same,activity change,[9],0.31% [at 8.39 µM]
same,activation,[5],-0.616% [at 8.39 µM]
same,"activity, negative = inhibition",[7],14.4% [at 8.39 µM]
same,"activity change, negative = cytotoxicity",[6],4.3% [at 8.39 µM]
same,"activity change, negative = cytotoxicity",[8],5.46% [at 8.39 µM]
CCOC(=O)c1ccc(N(C)C)cc1,outcome,[1],inactive
same,outcome,[2],inactive
same,outcome,[9],inactive
same,Potency,[4],inactive
same,outcome,[7],inactive
same,outcome,[6],inactive
same,Potency,[8],inactive
COc1ccc2cc(CCC(C)=O)ccc2c1,outcome,[1],inactive
same,outcome,[2],inactive
same,outcome,[9],inactive
same,Potency,[4],inactive
same,Potency,[5],inactive
same,outcome,[7],inactive
same,outcome,[6],inactive
same,Potency,[8],inactive
N[C@H]1C(O)O[C@H](CO)[C@@H](O)[C@@H]1O (some centres undefined),outcome,[1],inactive
same,outcome,[2],inactive
same,outcome,[9],inactive
same,Potency,[5],inactive
same,outcome,[7],inactive
same,outcome,[6],inactive
same,outcome,[10],inactive
CCCCCCCCCCCBr,outcome,[1],inactive
same,outcome,[2],inactive
same,Potency,[4],inactive
same,Potency,[5],inactive
same,outcome,[7],inactive
same,outcome,[6],inactive
same,Potency,[8],inactive
CC(=O)Oc1ccc(C(C)=O)cc1,outcome,[1],inactive
same,outcome,[2],inactive
same,outcome,[9],inactive
same,Potency,[4],inactive
same,outcome,[6],inactive
same,Potency,[8],inactive
N#CC1(N)CCCCC1,outcome,[1],inactive
same,outcome,[2],inactive
same,Potency,[4],inactive
same,Potency,[5],inactive
same,outcome,[7],inactive
same,outcome,[6],inactive
same,Potency,[8],inactive
CC(C)(C)OC=O,outcome,[1],inactive
same,outcome,[3],inactive
same,outcome,[9],inactive
same,Potency,[4],inactive
same,Potency,[5],inactive
same,outcome,[7],inactive
same,outcome,[6],inactive
C/C=C(\C)C(=O)OC/C=C(\C)CCC=C(C)C,outcome,[1],inactive
same,outcome,[2],inactive
same,outcome,[9],inactive
same,Potency,[4],inactive
same,Potency,[5],inactive
same,outcome,[7],inactive
same,outcome,[6],inactive
same,Potency,[8],inactive
CC(=O)OC1CCC(C(C)(C)C)CC1 (centres undefined),outcome,[1],inactive
same,outcome,[2],inactive
same,outcome,[3],inactive
same,Potency,[4],inactive
same,outcome,[6],inactive
same,Potency,[8],inactive
same,outcome,[10],inactive
CC/C=C\CCOC(=O)c1ccccc1,outcome,[1],inactive
same,outcome,[2],inactive
same,outcome,[9],inactive
same,outcome,[6],inactive
same,Potency,[8],inactive
same,outcome,[10],inactive
CC(O)C(CO)C(C)O (centres undefined),outcome,[1],inactive
same,outcome,[2],inactive
same,outcome,[9],inactive
same,Potency,[5],inactive
same,outcome,[7],inactive
same,outcome,[6],inactive
same,Potency,[8],inactive
same,outcome,[10],inactive
CCCC(=O)C(CC)Sc1ccoc1C (centres undefined),outcome,[1],inactive
same,outcome,[2],inactive
same,Potency,[4],inactive
same,Potency,[5],inactive
same,outcome,[7],inactive
same,outcome,[6],inactive
same,Potency,[8],inactive
same,outcome,[10],inactive
C[C@@H]1CCC[C@H](C)N1CCCC(O)(c1ccccc1)c1ccccn1 (some centres undefined),outcome,[1],inactive
same,outcome,[2],inactive
same,outcome,[9],inactive
same,Potency,[4],inactive
same,Potency,[5],inactive
same,outcome,[7],inactive
same,outcome,[6],inactive
same,outcome,[10],inactive
CCC(C)c1nccnc1OC (centres undefined),outcome,[1],inactive
same,outcome,[2],inactive
same,outcome,[9],inactive
same,Potency,[5],inactive
same,outcome,[7],inactive
same,outcome,[6],inactive
same,Potency,[8],inactive
